# Data: PubChem BioAssay (NCI)
# The panel holds about 79,000 compounds, 15% with a hit somewhere; the sample as a whole holds those more often. A number with no mark means an inactive call. Activity calls are given as the source filed them. Cut-off read from the data, not from the text of the source: active = growth inhibition above about 70%; inactive = the rest.
# What was measured:
# [1] = NCI Yeast Anticancer Drug Screen. Data for the wt1 strain (AID 149);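 note: 0% = growth of vehicle-treated wt1 cultures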; details: S. cerevisiae wt1 strain (SPY 50644) growth inhibition, stronger effect = higher value
# Summary of the method: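 Vehicle-normalised growth inhibition; strain wt1; compound exposure.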
# [2] = NCI Yeast Anticancer Drug Screen. Data for the rad50EPP+ strain (AID 151);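 note: 0% = growth of vehicle-treated control cultures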; details: S. cerevisiae rad50 mutant strain, stronger effect = higher value
# Summary of the method: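 One strain with a rad50 alteration (rad50EPP+) was compound-treated, its growth then compared to that of vehicle controls.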
# [3] = NCI Yeast Anticancer Drug Screen. Data for the mgt1 strain (AID 153); details: S. cerevisiae mgt1 mutant growth inhibition, stronger effect = higher value
# Summary of the method: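 After exposure of the mgt1 yeast mutant to compound, growth was measured and reported as inhibition compared with vehicle controls.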
# [4] = NCI Yeast Anticancer Drug Screen. Data for the rad50 strain (AID 155);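 note: 0% = growth of vehicle-only cultures of the same strain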; details: S. cerevisiae rad50 strain growth inhibition, stronger effect = higher value
# Summary of the method: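 A DNA repair-deficient yeast mutant serves as the test organism; compound-induced growth inhibition is calculated against vehicle-treated cells.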
# [5] = NCI Yeast Anticancer Drug Screen. Data for the mec2-1 strain (AID 157); details: S. cerevisiae mec2-1 strain, stronger effect = higher value
# Summary of the method: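 Test agents were screened against the mec2-1 yeast strain, with defined DNA repair or cell cycle alteration. Growth was scored as inhibition against vehicle-only controls.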
# [6] = NCI Yeast Anticancer Drug Screen. Data for the rad14 strain (AID 159);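 note: 0% = growth of vehicle-treated control cultures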; details: S. cerevisiae rad14 strain growth inhibition, stronger effect = higher value
# Summary of the method: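 Vehicle-treated cultures served as the baseline for growth inhibition of a DNA repair-mutant yeast strain exposed to each compound.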
# [7] = NCI Yeast Anticancer Drug Screen. Data for the sgs1 mgt1 strain (AID 161);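 note: 0% = growth of cultures given vehicle only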; details: S. cerevisiae sgs1 mgt1 strain, stronger effect = higher value
# Summary of the method: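 Mutant yeast exposed to compound; growth scored against vehicle-only wells.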
# [8] = NCI Yeast Anticancer Drug Screen. Data for the CLN2oe strain (AID 163);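 note: 0% = growth of vehicle-only control cultures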; details: S. cerevisiae CLN2oe strain, stronger effect = higher value
# Summary of the method: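 Here, growth inhibition in a cell-cycle-altered yeast strain after compound exposure was quantified against vehicle control growth.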
# [9] = NCI Yeast Anticancer Drug Screen. Data for the cln2 rad14 strain (AID 165);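 note: 0% = growth equal to vehicle treated cultures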; details: S. cerevisiae cln2 rad14 strain, stronger effect = higher value
# Summary of the method: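 Growth of compound-exposed yeast (cln2 rad14 genotype) measured and expressed as inhibition relative to vehicle.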
# [10] = NCI Yeast Anticancer Drug Screen. Data for the bub3 strain (AID 167); details: S. cerevisiae bub3 mutant strain, stronger effect = higher value
# Summary of the method: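 Inhibition values come from growth of compound-treated mutant yeast normalised to vehicle-treated controls.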
# [11] = NCI Yeast Anticancer Drug Screen. Data for the wt2 strain (AID 169);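 note: 0% = growth of vehicle-treated yeast cultures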; details: S. cerevisiae wt2 strain growth inhibition, stronger effect = higher value
# Summary of the method: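 Genetically defined yeast strains from a DNA-repair/cell-cycle panel were used. Compound-exposed yeast growth was measured, and the inhibition was calculated relative to vehicle treatment.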
# [12] = NCI Yeast Anticancer Drug Screen. Data for the mlh1 strain (AID 171);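 note: 0% = growth of vehicle-treated control cultures of the same strain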; details: S. cerevisiae mlh1 strain growth inhibition, stronger effect = higher value
# Summary of the method: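 Here the genetically defined yeast mutant is grown with each compound, and the extent to which its growth falls below that of vehicle-exposed cells is reported.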
# [13] = NCI Yeast Anticancer Drug Screen. Data for the sgs1 strain (AID 173);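 note: 0% = growth of vehicle-only control cultures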; details: S. cerevisiae sgs1 mutant, stronger effect = higher value
# Summary of the method: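 Relative growth inhibition, referenced to vehicle, was determined in a yeast strain with a defined alteration affecting DNA damage repair or cell cycle control after compound exposure.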
# [14] = NCI Yeast Anticancer Drug Screen. Data for the mlh1 rad18 strain (AID 175); details: S. cerevisiae mlh1 rad18 strain growth inhibition, stronger effect = higher value
# Summary of the method: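 In this whole-cell yeast screen, a strain with altered DNA damage repair is challenged with compound, and its growth is measured against matched vehicle-treated controls.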
# [15] = NCI Yeast Anticancer Drug Screen. Data for the rad18 strain (AID 177); details: S. cerevisiae rad18 mutant growth inhibition, stronger effect = higher value
# Summary of the method: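 Screen uses a yeast strain with a defined lesion in DNA damage repair; compound effect is read as loss of growth compared to untreated vehicle cultures.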
# [16] = at 5.0 µM (retest, dose inferred, filed as 0.5)
# [17] = at 50.0 µM (retest, dose inferred, filed as 5.0)
structure (smiles),measurement,setting,value
Cc1c2ccnc(C(=O)NCCN(C)C)c2cc2c3cc(O)ccc3n(C)c12,growth inhibition,[1]; at 1.2 µM,2%
same,growth inhibition,[1]; at 3.7 µM,5%
same,growth inhibition,[1]; at 11.0 µM,10%
same,growth inhibition,[1]; at 33.0 µM,20%
same,growth inhibition,[1]; at 100.0 µM,29%
same,growth inhibition,[2]; at 1.2 µM,-2%
same,growth inhibition,[2]; at 3.7 µM,4%
same,growth inhibition,[2]; at 11.0 µM,22%
same,growth inhibition,[2]; at 33.0 µM,44%
same,growth inhibition,[2]; at 100.0 µM,56%
same,growth inhibition,[3]; at 1.2 µM,0%
same,growth inhibition,[3]; at 3.7 µM,2%
same,growth inhibition,[3]; at 11.0 µM,8%
same,growth inhibition,[3]; at 33.0 µM,10%
same,growth inhibition,[3]; at 100.0 µM,30%
same,growth inhibition,[4]; at 1.2 µM,1%
same,growth inhibition,[4]; at 3.7 µM,20%
same,growth inhibition,[4]; [16],11%
same,growth inhibition,[4]; at 11.0 µM,67%
same,growth inhibition,[4]; at 33.0 µM,88% (active)
same,growth inhibition,[4]; [17],59%
same,growth inhibition,[4]; at 50.0 µM,92.1% (active)
same,growth inhibition,[4]; at 100.0 µM,92% (active)
same,growth inhibition,[5]; at 1.2 µM,1%
same,growth inhibition,[5]; at 3.7 µM,6%
same,growth inhibition,[5]; [16],-7%
same,growth inhibition,[5]; at 11.0 µM,14%
same,growth inhibition,[5]; at 33.0 µM,26%
same,growth inhibition,[5]; [17],7%
same,growth inhibition,[5]; at 50.0 µM,23.8%
same,growth inhibition,[5]; at 100.0 µM,39%
same,growth inhibition,[6]; at 1.2 µM,1%
same,growth inhibition,[6]; at 3.7 µM,3%
same,growth inhibition,[6]; at 11.0 µM,9%
same,growth inhibition,[6]; at 33.0 µM,21%
same,growth inhibition,[6]; at 100.0 µM,37%
same,growth inhibition,[7]; [16],-4%
same,growth inhibition,[7]; [17],8%
same,growth inhibition,[7]; at 50.0 µM,13.3%
same,growth inhibition,[8]; at 1.2 µM,0%
same,growth inhibition,[8]; at 3.7 µM,1%
same,growth inhibition,[8]; at 11.0 µM,0%
same,growth inhibition,[8]; at 33.0 µM,9%
same,growth inhibition,[8]; at 100.0 µM,19%
same,growth inhibition,[9]; [16],4%
same,growth inhibition,[9]; [17],33%
same,growth inhibition,[9]; at 50.0 µM,44.5%
same,growth inhibition,[10]; at 1.2 µM,1%
same,growth inhibition,[10]; at 3.7 µM,1%
same,growth inhibition,[10]; [16],40%
same,growth inhibition,[10]; at 11.0 µM,4%
same,growth inhibition,[10]; at 33.0 µM,14%
same,growth inhibition,[10]; [17],42%
same,growth inhibition,[10]; at 50.0 µM,8.05%
same,growth inhibition,[10]; at 100.0 µM,23%
same,growth inhibition,[11]; at 1.2 µM,1%
same,growth inhibition,[11]; at 3.7 µM,2%
same,growth inhibition,[11]; at 11.0 µM,7%
same,growth inhibition,[11]; at 33.0 µM,20%
same,growth inhibition,[11]; at 100.0 µM,30%
same,growth inhibition,[12]; at 1.2 µM,4%
same,growth inhibition,[12]; at 3.7 µM,4%
same,growth inhibition,[12]; at 11.0 µM,10%
same,growth inhibition,[12]; at 33.0 µM,21%
same,growth inhibition,[12]; at 100.0 µM,32%
same,growth inhibition,[13]; at 1.2 µM,-2%
same,growth inhibition,[13]; at 3.7 µM,2%
same,growth inhibition,[13]; at 11.0 µM,4%
same,growth inhibition,[13]; at 33.0 µM,17%
same,growth inhibition,[13]; at 100.0 µM,32%
same,growth inhibition,[14]; [16],0%
same,growth inhibition,[14]; [17],-1%
same,growth inhibition,[14]; at 50.0 µM,46.4%
same,growth inhibition,[15]; at 1.2 µM,-5%
same,growth inhibition,[15]; at 3.7 µM,-4%
same,growth inhibition,[15]; at 11.0 µM,-1%
same,growth inhibition,[15]; at 33.0 µM,3%
same,growth inhibition,[15]; at 100.0 µM,15%
